Hit rate of the full screen: of about 48,000 compounds, about 13,000 (27%) showed an effect of 50% or more. Some of the results follow.
What follows are compounds tested on Wolbachia pipientis (assay: Anti-Wolbachia Cell-Based Screen). Conditions: 5 µM.
Assay type: functional
Parameters: scale not given: in the data most compounds retested in dose-response had high values

| Compound | Percent Effect [%] |
| --- | --- |
| COc1cc(Cl)c(NC(=O)NCCn2cccc2)cc1OC | -6.144 |
| CCC(C)NC(=O)c1nnn(-c2ccc(Br)cc2)n1 (configuration not stated) | 110.8 |
| O=C(NC1CC2(CCN(CCO)CC2)c2ccccc21)c1ccno1.O=C(O)C(F)(F)F (configuration not stated) | -3.484 |
| CCOc1ccc(Cl)c(C(=O)NC(Cc2ccccc2)C(N)=O)n1 (configuration not stated) | -4.15 |
| CCCc1cc(C(=O)N2CCCC2c2cccnc2)[nH]n1 (configuration not stated) | 15.07 |
| CC(=O)Nc1ccc(S(=O)(=O)N2CCOC(Cn3ccnc3)C2)cc1 (configuration not stated) | 127.1 |
| CC(C)c1nc(C2CCCN(C(=O)c3ccc4[nH]nnc4c3)C2)no1 (configuration not stated) | 134.9 |
| C[C@@H]1CN(c2ccc(Cl)cn2)C[C@]1(C)O | 110.4 |
| CCN1CCCC(CNC(=O)CCc2ccc(OC)c(F)c2)C1 (configuration not stated) | -5.052 |
| Cn1ccc2c(-c3nccc(N)n3)ccnc21 | -30.17 |
| CC(O)CN(Cc1cccc(C(N)=O)c1)c1ccccc1 (configuration not stated) | -3.401 |
| Cc1ccc(N2CCN(C(=O)[C@@H]3CCC(=O)N3)CC2=O)cc1 | 107.8 |
| Cc1cc2c(c(-c3cncc(C(=O)N4CCCC4)n3)c1)OC(CN)C2 (configuration not stated) | 3.308 |
| Fc1cccc(C2CCCCN2Cc2nc(-c3cnccn3)no2)c1 (configuration not stated) | -8.906 |
| Fc1ccc(CCC2CCCN(Cc3c[nH]cn3)C2)c(F)c1 (configuration not stated) | -3.071 |
| N#Cc1ccc(N2CCCC3(CCN(c4cccnc4)CC3)C2)cc1.O=C(O)C(F)(F)F | 32.72 |
| CC(C)N(C)S(=O)(=O)N1CCCC1C(=O)N1CCSCC1 (configuration not stated) | -16.03 |
| Cc1ncnc2c1CCN(Cc1cccs1)CC2.O=C(O)C(F)(F)F | -21.74 |
| Cc1nc(CCNC(=O)CC2CCN(C(C)C)CC2)sc1Cl | -9.554 |
| COCC1CC2(CCN(CC3CC3)CC2)CN1c1ncccn1.O=C(O)C(F)(F)F.O=C(O)C(F)(F)F (configuration not stated) | 9.926 |
| CC(C)Oc1ncc(C(=O)N2CCCC(C(=O)O)C2)cc1Cl (configuration not stated) | -16.5 |
| O=C(c1cc(COc2ccc3c(c2)OCO3)[nH]n1)N1CCSCC1 | 4.191 |

| Compound | Percent Effect [%] |
| --- | --- |
| CCc1noc(C(C)N2CCN(Cc3ncc(C(C)(C)C)o3)CC2)n1 (configuration not stated) | -21.42 |
| CNC(=O)CCc1cc(C)nc(C2CCN(CC(=O)N(C)C)CC2)c1 | 129.2 |
| N[C@H]1CN(CCOc2ccc(F)cc2)C[C@@H]1C1CC1 | -23.63 |
| CN1C(=O)[C@H]2CC[C@@H]1CN(C(=O)c1sccc1S(N)(=O)=O)C2 | 0.6963 |
| CNC(=O)c1ccnc(CC2COc3c(cccc3OC)C2)c1 (configuration not stated) | 100.6 |
| CC(C)n1ccnc1C1CCCN(c2ccccn2)C1 (configuration not stated) | 3.899 |
| CCOC(=O)CN1CCC(NC(=O)OC(C)(C)C)CC1 | -0.4465 |
| O=C(c1cc(-n2cccn2)ccn1)N1CCOc2ccncc21 | -0.9385 |
| Cc1cn(CC(=O)NC2CCN(C(C)C)CC2)c2ccccc12 | -15.19 |
| Cn1cc(CCCNC(=O)NC2CCN(CC(F)(F)F)C2=O)cn1 (configuration not stated) | -5.145 |
| O=C1CN(Cc2cnc3c(-c4ccccc4)cnn3c2)CCCN1 | -7.334 |
| N#CC1(C(=O)Nc2ccc(OC(F)F)cc2)CCCC1 | -4.632 |
| CN(Cc1ccco1)Cc1cncc2c1CCN(S(C)(=O)=O)C2.Cl.Cl | 114 |
| Cn1ccnc1CN1CCC2(CC1)COCCN(c1ncccn1)C2 | 118.1 |
| Cc1cnc(C(=O)N2CCCC(n3cncn3)C2)cn1 (configuration not stated) | 95.37 |
| CC(C)(C)NC(=O)Cn1cc(C(N)=O)c(-c2ccccc2)n1 | 6.588 |
| CC(O)(CCc1ccccc1)CNC(=O)c1ccsc1 (configuration not stated) | 16.96 |
| CSc1nccn1-c1cccc(C(=O)NCCCN2CCOCC2)c1 | 1.615 |
| CC(C)c1ccc(CNC(C)c2ccc(S(=O)(=O)N(C)C)cc2)cc1 (configuration not stated) | 1.332 |
| CC(=O)N1CCC(n2ccc(-c3cnc(N4CCOCC4)nc3)n2)CC1 | 94.2 |
| O=C(NCc1ccncc1)N(Cc1ccccc1F)C1CC1 | 1.311 |
| O=C(Nc1ccnn1C1CCCC1)c1ccc(NC2CC2)nc1 | -4.734 |

| Compound | Percent Effect [%] |
| --- | --- |
| CCn1ccc2ccnc(CC3CN(C(=O)Cn4ccnc4C)C3)c21.O=CO | 124.4 |
| C[C@@H]1CN(Cc2nc(C(N)=O)no2)CC[C@@]1(O)C1CCOCC1 | -5.887 |
| COc1cccc(CC(=O)NCc2cnc(C)nc2C2CCCN2C)c1 (configuration not stated) | 116.5 |
| COc1cccc2c1OCC(NCCc1cnn(-c3ccccc3)c1)C2 (configuration not stated) | -5.519 |
| c1cnnc(NCC2CN(CC3CCOCC3)CCO2)c1 (configuration not stated) | 103 |
| O=C1CSCN1CC(=O)N1CCCC1c1nc2ccccc2s1 (configuration not stated) | -3.784 |
| Fc1cnc(N2CCO[C@H]3[C@H](OCCN4CCCC4)CC[C@@H]32)nc1.O=C(O)C(F)(F)F | 101.9 |
| Cc1cnn(C2CCCN(C(=O)c3ccc(N4CCCC4)nc3)C2)c1 (configuration not stated) | 85.57 |
| CCOC(=O)N1C[C@H]2CC[C@@H]1CN(Cc1ccccc1)C2 | -18.44 |
| O=C(c1cccnc1)N1C[C@@H]2OCC(=O)N(Cc3cccnc3)[C@@H]2C1 | -21.42 |
| Cc1cc(F)ccc1-n1cc(O)c(C(=O)NCC2(O)CCC2)n1 | 99.53 |
| CNc1nc2c(c(C(=O)N3CCCC3)n1)CN(C(=O)c1cccs1)CC2 | 93.6 |
| Cc1cn[nH]c1C1COCCN1C(=O)c1ccc2c(c1)CCCC2 (configuration not stated) | 108.4 |
| Cn1ccc(CN2CCCC23CCN(Cc2cccc(F)c2)CC3)n1.O=C(O)C(F)(F)F.O=C(O)C(F)(F)F | 121.8 |
| O=C(Cc1cccs1)N1CCC(O)(CN2CCc3ccccc3C2)C1 (configuration not stated) | 105.2 |
| CC(NC(=O)CCc1nc(-c2nnc[nH]2)no1)c1ccc(F)cc1F (configuration not stated) | 1.12 |
| O=C(O)c1ccc(C2CCCN(C(=O)c3ccc[nH]3)C2)cc1 (configuration not stated) | 96.47 |
| Cc1cc(-c2ccc(C(=O)O)cc2)nc(C2CCCN(C(C)C)C2)n1 (configuration not stated) | 2.794 |
| Cn1cccc(NC(=O)N2CCC(CSc3ccccc3)C2)c1=O (configuration not stated) | -5.186 |
| c1ccc2c(c1)OCCCC2NCc1nnc2n1CCCCC2 (configuration not stated) | -26 |
| Cc1ccc(CNCCS(=O)(=O)N2CCOCC2)cc1C | -37.41 |
| COc1cccc2c1OCC(NC(=O)NCCc1ccccn1)C2 (configuration not stated) | 120.5 |

| Compound | Percent Effect [%] |
| --- | --- |
| CC(C)NC(=O)CC1COC2(CCN(Cc3ccco3)CC2)C1 (configuration not stated) | 109.8 |
| Cc1cc(C)n(CC(C)NC(=O)c2cc(C(C)C)on2)n1 (configuration not stated) | -21.21 |
| CN(C)Cc1nn(C)c2c1CCN(S(=O)(=O)c1cccs1)C2 | 12.48 |
| CCn1cnnc1CCNC(=O)CCNC(=O)c1ccccc1F | 3.625 |
| CC(Cn1cccn1)NCc1nc(-c2ccc3c(c2)OCO3)no1 (configuration not stated) | -6.149 |
| Cc1cccc(CNc2cc(C3CCCNC3)ccn2)n1.Cl (configuration not stated) | 115.3 |
| O=C1OC2(CCNCC2)CN1CC(=O)N1CCC1c1cccs1 (configuration not stated) | -13.03 |
| O=C(C1CCOC1)N1CCN(CCn2cccn2)c2ncccc2C1.O=C(O)C(F)(F)F (configuration not stated) | 122 |
| CCOCC1CN(S(C)(=O)=O)Cc2ncn(CC3CC3)c21 (configuration not stated) | -5.705 |
| COc1ccc(-n2ccc(C(=O)N(CCN(C)C)C(C)C)n2)cc1 | 158.8 |
| Oc1c(F)cc(CNc2cccc(-c3nnc[nH]3)c2)cc1F | 3.752 |
| CN1C(=O)[C@H]2CC[C@@H]1CN(C(=O)Nc1ccccc1C(F)(F)F)C2 | -23.74 |
| CN(C)CCN1CCC(NC2CSCCc3ccccc32)CC1 (configuration not stated) | -11.44 |
| COc1ccc(C(C)NS(=O)(=O)c2ccc3c(c2)CCC(=O)N3)cc1F (configuration not stated) | 13.2 |
| O=C(c1ccc(-n2cnnc2)cc1)N1CCCC(n2ccnc2)C1 (configuration not stated) | 107.8 |
| O=C(O)C(F)(F)F.O=C(c1c[nH]cn1)N1CCC(F)(F)C2(CCN(c3cnccn3)C2)C1 (configuration not stated) | -14.15 |
| O=C([C@@H]1Cc2[nH]cnc2CN1Cc1cc2ccccc2o1)N1CCCC1 | 9.512 |
| CCS(=O)(=O)N1CC[C@H]2O[C@H](c3nnc(C)o3)CC[C@H]21 | -2.674 |
| Cc1cc(-c2ccccc2C(=O)O)nc(C2CCCN(C)C2)n1 (configuration not stated) | 123 |
| O=C1NC(c2ccccc2)=N[C@@]12CC[C@@H]1CN(CC3CCOCC3)C[C@@H]12 | 10.45 |
| CCOC1CCN(C(=O)c2c(Cl)c3ccccc3n2C)CC1 | 4.018 |
| COC(=O)Cn1c(=O)nc2n1C(=O)N(c1ccc(Cl)cc1)C2 | 5.835 |

| Compound | Percent Effect [%] |
| --- | --- |
| O=C(CN(Cc1cccs1)C1CCS(=O)(=O)C1)NC1CCCCC1 (configuration not stated) | 14.98 |
| O=C1CCC2(CCOC2)CN1Cc1nc2ccc(Cl)cc2[nH]1 (configuration not stated) | -5.094 |
| CCCC(O)CN1CCC(=O)N(Cc2ccccc2)Cc2ccccc21 (configuration not stated) | 123.8 |
| Cc1cnn(C2CN(Cc3nnc(Cc4ccccc4)o3)C2)c1 | -8.725 |
| COC(=O)NCC(=O)N1CCCC1c1nc(-c2ccccc2F)c[nH]1 (configuration not stated) | 0.1259 |
| CCOCCn1c(=O)[nH]c2cc(C(=O)N(C)CCc3cn[nH]c3)ccc21 | -12.36 |
| CN(C)CCOCc1nnc2n1CCN(Cc1ccsc1)C2.O=C(O)C(F)(F)F.O=C(O)C(F)(F)F | -13.86 |
| CS(=O)(=O)NC[C@H]1OC[C@@H](NC2CCC(F)(F)CC2)[C@@H]1O | -4.949 |
| CN(Cc1ccc(Cl)s1)C(=O)CN1CC(n2cccn2)C1 | -39.44 |
| COc1ccccc1Oc1ncccc1CNC(=O)C1COC(=O)N1 (configuration not stated) | 98.82 |
| COCc1nc(C(=O)N2CCCCC2Cn2cccn2)cs1 (configuration not stated) | 0.9161 |
| O=C(CCc1nc(Cl)n[nH]1)NC1CCCN(CC2CCCCC2)C1 (configuration not stated) | -7.697 |
| CS(=O)(=O)N1CCCC12CCCN(S(=O)(=O)c1cc(F)cc(F)c1)C2 (configuration not stated) | -5.366 |
| CCN1CCC(NC(=O)CN2CCc3c(nc(C4CC4)n3C)C2)CC1 | -1.72 |
| CC(C)NC(=O)NCCn1cnc(C2CCCC2)cc1=O | -0.7993 |
| CCc1ccc(S(=O)(=O)N2CCC3(CC(C(=O)NC)=NO3)C2)cc1 (configuration not stated) | 16.22 |
| Cn1cccc1C(=O)N1C[C@@H]2CCCO[C@@H]2[C@H](N2CCOCC2)C1 | 10.78 |
| Cn1ccnc1CN1CCC2(CC1)CC(Oc1cccnc1)C2.O=C(O)C(F)(F)F.O=C(O)C(F)(F)F | -13.8 |
| CN(C)S(=O)(=O)c1ccc(CN2CCCC2c2ccc[nH]2)o1 (configuration not stated) | -2.919 |

— ChEMBL document CHEMBL3988442, “University of Dundee, Small-Polar-MMV Screening Library” (2021)
